# Compounds without any hit were thinned out: in the full panel of roughly 79,000, 15% have a hit. A number with no mark means an inactive call. The source made the active and inactive calls. Rule as the data show it: active = growth inhibition above about 70%; inactive = the rest.
# Experiments:
# [1] = NCI Yeast Anticancer Drug Screen. Data for the rad50 strain (AID 155);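 also: 0% = growth of vehicle-only cultures of the same strain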; details: S. cerevisiae rad50 strain growth inhibition, active compounds read high
# Outline: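 Vehicle-treated cultures provide the reference for the growth inhibition reported for compound-exposed, repair-deficient yeast.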
# [2] = NCI Yeast Anticancer Drug Screen. Data for the mec2-1 strain (AID 157); details: S. cerevisiae mec2-1 strain, active compounds read high
# Outline: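 Mutant yeast (mec2-1) grown with compound; growth inhibition relative to vehicle control reported.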
# [3] = NCI Yeast Anticancer Drug Screen. Data for the sgs1 mgt1 strain (AID 161);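 also: 0% = growth of cultures given vehicle only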; details: S. cerevisiae sgs1 mgt1 strain, active compounds read high
# Outline: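 Growth of a repair-deficient yeast mutant was monitored after compound treatment and expressed as inhibition relative to vehicle-treated cultures.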
# [4] = NCI Yeast Anticancer Drug Screen. Data for the cln2 rad14 strain (AID 165);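 also: 0% = growth equal to vehicle treated cultures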; details: S. cerevisiae cln2 rad14 strain, active compounds read high
# Outline: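 Readout is yeast growth inhibition versus vehicle-treated controls, using a strain with cln2 and rad14 alterations exposed to compound.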
# [5] = NCI Yeast Anticancer Drug Screen. Data for the bub3 strain (AID 167); details: S. cerevisiae bub3 mutant strain, active compounds read high
# Outline: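 Mutant yeast screening strain plus compound; vehicle-treated cultures serve as the 0% inhibition reference.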
# [6] = NCI Yeast Anticancer Drug Screen. Data for the mlh1 rad18 strain (AID 175); details: S. cerevisiae mlh1 rad18 strain growth inhibition, active compounds read high
# Outline: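 Genetically defined yeast (DNA repair-deficient) exposed to compounds; growth inhibition determined relative to vehicle.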
# [7] = at 5.0 µM (retest, dose inferred, filed as 0.5)
# [8] = at 50.0 µM (retest, dose inferred, filed as 5.0)
SMILES,"growth inhibition [1, 7] [%]","growth inhibition [1, 8]",growth inhibition ([1]; at 50.0 µM),"growth inhibition [2, 7] [%]","growth inhibition [2, 8]",growth inhibition ([2]; at 50.0 µM),"growth inhibition [3, 7] [%]","growth inhibition [3, 8]",growth inhibition ([3]; at 50.0 µM),"growth inhibition [4, 7] [%]","growth inhibition [4, 8]",growth inhibition ([4]; at 50.0 µM),"growth inhibition [5, 7] [%]","growth inhibition [5, 8]",growth inhibition ([5]; at 50.0 µM),"growth inhibition [6, 7] [%]","growth inhibition [6, 8]",growth inhibition ([6]; at 50.0 µM)
c1ccc2c(c1)[nH]c1c[n+]3c(c[n+]12)[nH]c1ccccc13,7,53%,71.6% (active),8,47%,5.45%,10,67%,58.9%,-7,29%,45.2%,-8,50%,6%,4,84% (active),80% (active)
CSC(=N)N1N=C2/C(=C/c3ccccc3)CCC[C@H]2[C@H]1c1ccccc1,-17,-14%,21.4%,-7,-2%,-6.7%,-13,13%,40.7%,-35,5%,-14.8%,-3,5%,4.45%,-10,29%,27.9%
Cc1cc(O)cc2c1c(=O)c1ccccc1n2C,15,29%,39%,15,24%,24.5%,20,17%,11.4%,15,25%,1.8%,18,25%,2.4%,23,34%,11.6%
c1ccc(Cn2nnnc2-c2ccccc2)cc1,-151,-125%,23.8%,-53,-43%,43.5%,-66,-61%,1.75%,-55,-33%,80.5% (active),-70,-57%,5.45%,-147,-89%,14.3%
Oc1ccc2ccccc2c1CNc1ccc2ccccc2c1,8,57%,95.9% (active),10,15%,98.7% (active),11,69%,98.8% (active),-1,18%,97.8% (active),0,60%,95.4% (active),12,67%,98.5% (active)
COc1nc(NC2OCC(O)C(O)C2O)c(Cl)c(=O)n1C (centres undefined),0,-1%,-15.4%,-1,-5%,-3.7%,-2,-3%,11.4%,-1,-3%,30.4%,-2,-4%,10.2%,-5,-7%,-7.85%
Cc1ccc(C(=O)/C=C/c2ccco2)c(C)c1,-9,-12%,11.3%,-42,1%,25.9%,-14,15%,63.8%,-14,5%,25.8%,2,4%,54.5%,-20,61%,17.6%
O/N=C1/C(=C/c2ccc3c(c2)OCO3)CCCC1C(NO)c1ccc2c(c1)OCO2 (centres undefined),-2,65%,82.3% (active),-2,3%,90.5% (active),4,50%,97% (active),-5,25%,-7.15%,-2,51%,38.4%,-3,27%,97.4% (active)
Cc1cc[c]([Sn]([Cl])([O][Sn]([Cl])([c]2ccc(C)cc2)[c]2ccc(C)cc2)[c]2ccc(C)cc2)cc1,17,57%,84.7% (active),15,55%,89.2% (active),29,63%,85.8% (active),2,35%,83.1% (active),16,67%,86.7% (active),26,54%,91.3% (active)
COC(=O)CC1C(=O)OCc2c1cc1n(c2=O)Cc2c-1nc1ccccc1c2OC (centres undefined),15,77% (active),94.4% (active),4,15%,9.05%,-4,-1%,10%,-12,-7%,20.4%,-2,11%,12.7%,7,1%,51.2%
COc1cc2c(cc1OC)c1c(OC)c(OC)cc3c1c1c2sc(=S)n1CC3,4,59%,93% (active),14,46%,96.9% (active),11,55%,96.1% (active),5,14%,93.8% (active),4,33%,95.4% (active),5,53%,99% (active)
N#Cc1cccc2c1Sc1ccccc1N2,22,31%,88.6% (active),6,-9%,92.8% (active),1,6%,89.2% (active),-5,-6%,90.1% (active),-26,6%,91.3% (active),-7,7%,60.5%
COC1=Nc2ccccc2S(=O)(=O)C=C1,4,87% (active),98.2% (active),3,79% (active),98.5% (active),2,89% (active),99.2% (active),6,79% (active),95.8% (active),11,98% (active),98.7% (active),12,94% (active),98.3% (active)

# Source: PubChem BioAssay (NCI)
